Data: PubChem BioAssay (NCATS)
Values joined by “and” are separate entries in the source; they are usually repeats but may differ in a detail not shown here. Identical values can stand only once. Active and inactive are the calls of the source. Unless noted, the call rests on the fitted dose curve.

Experiments:
[1] = biological target: Estrogen receptor (Homo sapiens) (UniProt P03372); assay: qHTS assay for small molecule antagonists of estrogen receptor alpha signaling (AID 588513; active means well fitted curve in the direction sought with a large enough effect in the signal ratio, with a control signal flat, not every such curve was filed as active; inconclusive means small, poorly fitted or top-dose-only effect, or effect the other way, or a change in a side signal; inactive means no such curve, though single readings can be large or run the other way; the % refers to the signal ratio; further: potency means the concentration at half of the fitted maximal effect)
Outline: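 ER-alpha-UAS-bla GripTite HEK 293 cells in medium with 2% charcoal/dextran-treated FBS were preincubated 4 h at 37 C, dosed with compound (1:2 titration), stimulated with 0.5nM 17-beta-estradiol for 18 h, then read by CCF4 beta-lactamase fluorescence.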

[2] = biological target: Peroxisome proliferator-activated receptor delta (Homo sapiens) (UniProt Q03181); assay: qHTS assay for small molecule agonists of peroxisome proliferator-activated receptor delta signaling (AID 588534);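 further: 0% = DMSO basal wells and 100% = positive control agonist at 10 µM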
Outline: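 Cells carrying a PPAR-delta beta-lactamase reporter were treated with compounds for 18 h at 37 °C in agonist mode. CCF4 fluorescence was read after 2 h; EC50 and efficacy from Hill fits.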

[3] = biological target: Peroxisome proliferator-activated receptor gamma (Homo sapiens) (UniProt P37231); assay: qHTS assay for small molecule agonists of peroxisome proliferator-activated receptor gamma signaling (AID 588536; active means well fitted curve in the direction sought with a large enough effect in the signal ratio, with a control signal flat, not every such curve was filed as active; inconclusive means small, poorly fitted or top-dose-only effect, or effect the other way, or a change in a side signal; inactive means no such curve, though single readings can be large or run the other way; the % refers to the signal ratio;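 further: 0% = DMSO basal wells and 100% = rosiglitazone at 2 µM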)
Outline: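 Ratiometric blue/green fluorescence (405 nm excitation; 460 and 530 nm emission) from CCF4-loaded HEK293 reporter cells serves as signal. Exposure to test compounds lasts 16 h at 37 C in medium containing 1% charcoal/dextran-treated serum.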

[4] = qHTS assay for small molecule antagonists of retinoid X receptor alpha signaling (AID 588546; active means well fitted inhibition curve with a large enough effect in the signal ratio, with a control signal flat, not every such curve was filed as active; inconclusive means small, poorly fitted or top-dose-only effect, or effect the other way, or a change in a side signal; inactive means no such curve, though single readings can be large or run the other way; the % refers to the signal ratio;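 further: cells stimulated with 9-cis-retinoic acid as agonist; on the % scale 0 is the no-effect control and ±100 the full control effect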); conditions: HEK293T RXRa-UAS-bla, beta-lactamase ratio, antagonist mode; measured here: W530 green channel, cytotoxicity proxy
Outline: (§1)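 Beta-lactamase reporter inhibition, read as CCF4 fluorescence ratio (ex 405, em 460/530 nm) after 2 h at RT. HEK293T UAS-bla cells, 2500/well, were stimulated with 9-cis-RA at 500 or 100 nM final alongside test compound for 18 h at 37 C.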

[5] = biological target: Retinoic acid receptor RXR-alpha (Homo sapiens) (UniProt P19793); assay: as above; conditions: HEK293T RXRa-UAS-bla, beta-lactamase ratio, antagonist mode
Outline: as §1

[6] = qHTS assay for small molecule activators of the p53 signaling pathway (AID 651743; active means well fitted activation curve with a large enough effect in the signal ratio, not every such curve was filed as active; inconclusive means small, poorly fitted or top-dose-only effect, or a change in a side signal; the % refers to the signal ratio; further: potency means the concentration at half of the fitted maximal effect; on activation: series mostly up to about 92 µM; % of control where 0% means no effect); conditions: HCT-116 p53RE-bla, beta-lactamase FRET ratio, 16 h; activation: stronger effect = higher value
Outline: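 Cell-based beta-lactamase reporter (p53 response elements, HCT-116 background). After a 5-hour preincubation, cells received compound for 16 hours at 37 C; substrate development ran 2 hours at room temperature.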

[7] = qHTS assay for small molecule agonists of the antioxidant response element (ARE) signaling pathway measured by Nrf2-dependant transcriptional activity (AID 720636; active means well fitted curve in the direction sought with a large enough effect in the repeat runs; inconclusive means weak or mixed curves; inactive means no such curve, though single readings can be large; an effect the other way counts as inactive or inconclusive;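 further: HepG2 cells with an ARE-driven luciferase reporter; % of control where 0% means no effect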)
Outline: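 Attachment 6 hr at 37 C, then compound versus DMSO vehicle for 16 hr in ARE-luc HepG2 cells (1% dialyzed FBS); luminescence recorded 30 min after ONE-Glo addition at room temperature.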

[8] = biological target: Estrogen receptor (Homo sapiens) (UniProt P03372); assay: qHTS assay for small molecule agonists of estrogen receptor alpha signaling (AID 588514);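 further: 0% = vehicle only and 100% = reference agonist; nearly all actives have a fitted effect of over 70% in size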
Outline: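 ER-alpha-UAS-bla GripTite HEK293 cells, 5000/well in 2% charcoal/dextran-stripped FBS medium, treated with compound titrations 18 h at 37 C. CCF4 beta-lactamase read by fluorescence after 2 h RT; normalised to 20 nM 17-beta-estradiol (100%) and DMSO (0%), Hill fit for EC50 and efficacy.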

[9] = biological target: Vitamin D3 receptor (Homo sapiens) (UniProt P11473); assay: qHTS assay for small molecule antagonists of vitamin D receptor signaling (AID 588541);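 further: receptor activated by calcitriol during compound treatment; series mostly up to about 77 µM; on the % scale 0 is the no-effect control and ±100 the full control effect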
Outline: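 VDR-UAS-bla HEK293T cells (2000/well, 2% charcoal-stripped FBS) were treated with titrated compounds plus 1-alpha,25-dihydroxyvitamin D3 (50 nM or 3 nM final) for 16 h at 37 C. CCF4 beta-lactamase fluorescence was read; Hill fits gave IC50.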

[10] = biological target: Vitamin D3 receptor (Homo sapiens) (UniProt P11473); assay: qHTS assay for small molecule agonists of vitamin D receptor signaling (AID 588543);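 further: 0% = DMSO basal and 100% = reference agonist control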
Outline: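 GeneBLAzer VDR-UAS-bla HEK293T cells in 2% charcoal-stripped FBS medium were dosed with compound titrations for 16 h at 37 °C; CCF4 β-lactamase readout (405 nm ex, 460/530 nm em). EC50 and efficacy from Hill fits, normalized to 50 nM calcitriol (100%) and DMSO (0%).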

[11] = biological target: Thyroid hormone receptor beta (Homo sapiens) (UniProt P10828); assay: qHTS assay for small molecule agonists of thyroid hormone receptor beta signaling (AID 588545)
Outline: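 In this cell-based screen, titrated compounds act on HEK 293 cells held in medium with 2% charcoal/dextran FBS, NEAA and pyruvate for 18 hrs at 37 C. Responses are expressed relative to T3 (10 nM) as 100% and basal DMSO as 0%.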

[12] = qHTS assay for environmental chemicals that activate the Aryl hydrocarbon Receptor (AhR) signaling pathway (AID 651777; active means well fitted curve in the direction sought with a large enough effect; inconclusive means small, poorly fitted or top-dose-only effect, or another doubt; inactive means no such curve, though single readings can be large; an effect the other way counts as inactive or inconclusive; further: % of control where 0% means no effect; nearly all actives have a fitted effect of over 15% in size); conditions: 1A2-DRE human hepatoma cells, luciferase, 24 h; activation: stronger effect = higher value
Outline: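 Concentration–response screening used 1,200 1A2-DRE cells per well, 24 hr compound exposure (37 C, 5% CO2), and One-Glo luminescence as the AhR-driven CYP1A2 reporter signal.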

[13] = biological target: Peroxisome proliferator-activated receptor alpha (Homo sapiens) (UniProt Q07869); assay: qHTS assay for small molecule agonists of the peroxisome proliferator-activated receptor alpha (PPARalpha) signaling pathway (AID 651778; active means well fitted curve in the direction sought with a large enough effect; inconclusive means small, poorly fitted or top-dose-only effect, or another doubt; inactive means no such curve, though single readings can be large; an effect the other way counts as inactive or inconclusive; further: % of control where 0% means no effect); conditions: PathHunter PPARalpha complementation, chemiluminescence, 6 h; max response: stronger effect = higher value
Outline: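 Cells plated at 2,000/well and held overnight at 37 C, 5% CO2, then compound added by pin tool for 6 hr; after PathHunter detection reagent and 60 min at room temperature, chemiluminescence from enzyme complementation was read.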

[14] = qHTS assay for small molecule agonists of the antioxidant response element (ARE) signaling pathway measured by Nrf2-dependant transcriptional activity - cell viability counter screen (AID 720653; active means well fitted curve in the direction sought with a large enough effect in the repeat runs; inconclusive means weak or mixed curves; inactive means no such curve, though single readings can be large; an effect the other way counts as inactive or inconclusive; further: on the % scale 0 is the no-effect control and ±100 the full control effect); conditions: ARE-bla HepG2 viability, CellTiter-Glo ATP luminescence, 16 h; max response: stronger effect = lower value
Outline: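 ARE-bla HepG2 cells (2,000/well) rested 5 hrs at 37C/5% CO2, then exposed to compounds in DMSO for 16 hrs. Viability was read in the same wells as intracellular ATP by luminescence, 30 min at room temperature after reagent addition.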

[15] = qHTS assay for cell viability of HEK293 cells (AID 743288; active means well fitted curve in the direction sought with a large enough effect; inconclusive means small, poorly fitted or top-dose-only effect, or another doubt; inactive means no such curve, though single readings can be large; an effect the other way counts as inactive or inconclusive; further: on the % scale 0 is the no-effect control and ±100 the full control effect; nearly all actives have a fitted effect of over 50% in size); conditions: ATP luminescence (CellTiter-Glo), 18 h; max response: stronger effect = lower value
Outline: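 Parental HEK293 cells were seeded at 2,000 cells/well, rested at least 5 h at 37 C, then exposed to compounds in DMSO for 18 h at 37 C. Viability was read as ATP-dependent luciferase luminescence after 30 min at room temperature.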

[16] = qHTS assay for cell viability of the p53RE-bla HCT-116 cell line (AID 743292; active means well fitted curve in the direction sought with a large enough effect; inconclusive means small, poorly fitted or top-dose-only effect, or another doubt; inactive means no such curve, though single readings can be large; an effect the other way counts as inactive or inconclusive; further: on the % scale 0 is the no-effect control and ±100 the full control effect; nearly all actives have a fitted effect of over 55% in size)
Outline: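 Compound-exposed HCT-116 (p53RE-bla) cells, 4,000 per well, were kept 16 h at 37 C following a 5 h preincubation. Cell number was estimated from total ATP by CellTiter-Glo luminescence read after 30 min at room temperature.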

[17] = qHTS assay for small molecule agonists of retinoid X receptor alpha signaling (AID 588544); conditions: HEK293T RXRa-UAS-bla, beta-lactamase reporter, 18 h; 530 nm emission;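 on activation: 0% = DMSO basal wells and 100% = reference agonist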
[18] = biological target: Retinoic acid receptor RXR-alpha (Homo sapiens) (UniProt P19793); assay: as above
[19] = qHTS assay for small molecule activators of the nuclear factor-kappa B (NF-kB) signaling pathway (AID 651749; active means well fitted activation curve with a large enough effect in the signal ratio; inconclusive means small, poorly fitted or top-dose-only effect, or a change in a side signal; the % refers to the signal ratio; further: series mostly up to about 77 µM; % of control where 0% means no effect); conditions: NF-kB-bla ME-180 cells, beta-lactamase FRET ratio, 16 h; activation: stronger effect = higher value
Outline: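 Screening used 2,000 ME-180 reporter cells per well exposed to pinned compound (23 nL) or DMSO; after 16 hr at 37C, beta-lactamase expression under NF-kB control was assessed through FRET.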

[20] = biological target: Nuclear receptor subfamily 1 group I member 2 (Rattus norvegicus) (UniProt Q9R1A7); assay: qHTS assay for small molecule activators of the rat pregnane X receptor (rPXR) signaling pathway (AID 651751; call rule not given here; further: 0% is about no effect); conditions: rPXR reporter cells, luciferase (One-Glo), 24 h
Nuclear receptor subfamily 1 group I member 2 (Rattus norvegicus), sequence (Q9R1A7 whole entry, looked up): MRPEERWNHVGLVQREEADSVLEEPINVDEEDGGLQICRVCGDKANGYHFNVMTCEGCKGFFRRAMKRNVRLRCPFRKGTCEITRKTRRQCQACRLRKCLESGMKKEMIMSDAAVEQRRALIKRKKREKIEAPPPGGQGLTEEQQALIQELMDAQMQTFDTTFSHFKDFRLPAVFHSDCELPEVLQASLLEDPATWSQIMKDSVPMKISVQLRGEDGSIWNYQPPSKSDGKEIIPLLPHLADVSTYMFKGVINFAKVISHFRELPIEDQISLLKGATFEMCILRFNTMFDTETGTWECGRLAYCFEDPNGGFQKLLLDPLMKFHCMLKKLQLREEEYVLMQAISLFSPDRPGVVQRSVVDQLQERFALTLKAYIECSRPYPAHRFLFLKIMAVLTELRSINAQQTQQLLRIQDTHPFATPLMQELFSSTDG

Estrogen receptor (Homo sapiens), sequence (P03372 whole entry, looked up): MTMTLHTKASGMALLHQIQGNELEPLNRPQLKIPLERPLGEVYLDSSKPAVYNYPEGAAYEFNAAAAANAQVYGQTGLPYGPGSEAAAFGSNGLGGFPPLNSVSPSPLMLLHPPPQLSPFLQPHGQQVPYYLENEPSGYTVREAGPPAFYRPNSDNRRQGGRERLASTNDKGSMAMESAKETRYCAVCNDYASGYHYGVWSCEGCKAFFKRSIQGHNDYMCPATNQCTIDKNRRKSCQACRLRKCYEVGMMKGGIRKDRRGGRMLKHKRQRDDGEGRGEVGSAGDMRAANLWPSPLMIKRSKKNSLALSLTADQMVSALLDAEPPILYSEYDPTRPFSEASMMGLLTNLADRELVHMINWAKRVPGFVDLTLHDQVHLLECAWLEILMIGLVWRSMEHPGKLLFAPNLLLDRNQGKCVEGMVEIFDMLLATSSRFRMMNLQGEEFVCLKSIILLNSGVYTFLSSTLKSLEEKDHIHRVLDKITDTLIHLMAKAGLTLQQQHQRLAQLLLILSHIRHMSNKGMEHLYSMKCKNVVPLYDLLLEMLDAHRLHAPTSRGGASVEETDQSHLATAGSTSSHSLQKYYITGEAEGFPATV
Thyroid hormone receptor beta (Homo sapiens), sequence (P10828 whole entry, looked up): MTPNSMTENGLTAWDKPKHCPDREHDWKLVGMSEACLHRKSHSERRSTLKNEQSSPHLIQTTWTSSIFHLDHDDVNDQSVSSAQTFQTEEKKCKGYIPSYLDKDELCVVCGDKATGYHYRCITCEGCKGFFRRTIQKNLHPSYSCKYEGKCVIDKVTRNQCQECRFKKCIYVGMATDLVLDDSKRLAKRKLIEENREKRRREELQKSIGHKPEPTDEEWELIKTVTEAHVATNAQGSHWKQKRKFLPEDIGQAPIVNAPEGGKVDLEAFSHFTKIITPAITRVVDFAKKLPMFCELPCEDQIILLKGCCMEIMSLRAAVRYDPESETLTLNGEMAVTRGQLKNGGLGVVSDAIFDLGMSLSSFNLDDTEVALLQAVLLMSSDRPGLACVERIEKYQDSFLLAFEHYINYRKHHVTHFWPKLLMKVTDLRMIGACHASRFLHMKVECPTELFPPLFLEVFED
Vitamin D3 receptor (Homo sapiens), sequence (P11473 whole entry, looked up): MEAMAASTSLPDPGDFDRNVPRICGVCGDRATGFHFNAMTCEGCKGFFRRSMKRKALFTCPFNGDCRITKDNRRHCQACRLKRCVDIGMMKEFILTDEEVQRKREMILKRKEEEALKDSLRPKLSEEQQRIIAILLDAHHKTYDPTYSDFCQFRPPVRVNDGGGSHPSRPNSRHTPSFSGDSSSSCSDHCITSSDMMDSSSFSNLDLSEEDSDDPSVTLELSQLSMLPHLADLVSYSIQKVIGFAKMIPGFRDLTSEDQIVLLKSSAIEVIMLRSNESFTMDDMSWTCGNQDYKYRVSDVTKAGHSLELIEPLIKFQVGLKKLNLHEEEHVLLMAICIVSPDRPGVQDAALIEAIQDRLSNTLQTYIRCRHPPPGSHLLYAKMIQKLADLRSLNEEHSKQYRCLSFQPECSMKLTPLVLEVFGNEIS
Peroxisome proliferator-activated receptor delta (Homo sapiens), sequence (Q03181 whole entry, looked up): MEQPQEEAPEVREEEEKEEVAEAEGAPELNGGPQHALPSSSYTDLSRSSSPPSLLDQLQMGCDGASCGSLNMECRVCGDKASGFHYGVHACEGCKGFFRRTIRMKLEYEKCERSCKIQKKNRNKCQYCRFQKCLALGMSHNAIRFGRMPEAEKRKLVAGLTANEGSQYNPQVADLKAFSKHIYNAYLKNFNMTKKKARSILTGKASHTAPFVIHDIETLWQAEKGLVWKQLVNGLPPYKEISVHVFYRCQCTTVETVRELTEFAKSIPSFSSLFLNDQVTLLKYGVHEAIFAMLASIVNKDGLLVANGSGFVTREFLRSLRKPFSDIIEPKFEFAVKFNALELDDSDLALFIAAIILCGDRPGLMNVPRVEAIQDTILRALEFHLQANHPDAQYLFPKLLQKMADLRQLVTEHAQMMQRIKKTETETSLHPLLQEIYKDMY
Peroxisome proliferator-activated receptor alpha (Homo sapiens), sequence (Q07869 whole entry, looked up): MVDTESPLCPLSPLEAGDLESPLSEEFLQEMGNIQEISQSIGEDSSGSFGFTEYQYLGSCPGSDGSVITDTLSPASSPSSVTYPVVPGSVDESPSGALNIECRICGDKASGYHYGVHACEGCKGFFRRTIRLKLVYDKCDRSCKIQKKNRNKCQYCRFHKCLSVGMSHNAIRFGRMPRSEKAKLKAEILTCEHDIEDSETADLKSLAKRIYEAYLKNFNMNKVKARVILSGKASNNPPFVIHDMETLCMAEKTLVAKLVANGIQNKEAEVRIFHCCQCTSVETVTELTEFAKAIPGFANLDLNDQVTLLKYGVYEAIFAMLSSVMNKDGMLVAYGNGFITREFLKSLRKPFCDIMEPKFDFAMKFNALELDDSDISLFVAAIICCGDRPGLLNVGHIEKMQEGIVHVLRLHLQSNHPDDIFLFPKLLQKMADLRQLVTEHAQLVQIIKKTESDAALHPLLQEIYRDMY
Peroxisome proliferator-activated receptor gamma (Homo sapiens), sequence (P37231 whole entry, looked up): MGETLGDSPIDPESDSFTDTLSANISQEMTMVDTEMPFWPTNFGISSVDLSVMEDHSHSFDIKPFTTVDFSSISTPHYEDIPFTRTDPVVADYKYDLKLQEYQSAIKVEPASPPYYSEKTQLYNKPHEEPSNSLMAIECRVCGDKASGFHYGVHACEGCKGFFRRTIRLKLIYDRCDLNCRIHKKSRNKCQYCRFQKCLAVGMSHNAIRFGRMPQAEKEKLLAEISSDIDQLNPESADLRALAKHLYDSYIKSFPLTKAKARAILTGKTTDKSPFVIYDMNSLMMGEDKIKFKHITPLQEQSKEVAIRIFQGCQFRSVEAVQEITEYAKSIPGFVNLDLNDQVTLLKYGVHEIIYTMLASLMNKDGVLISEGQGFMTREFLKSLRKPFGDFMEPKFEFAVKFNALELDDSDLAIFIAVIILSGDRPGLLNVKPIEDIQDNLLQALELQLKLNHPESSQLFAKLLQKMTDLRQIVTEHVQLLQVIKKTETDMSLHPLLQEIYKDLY
Retinoic acid receptor RXR-alpha (Homo sapiens), sequence (P19793 whole entry, looked up): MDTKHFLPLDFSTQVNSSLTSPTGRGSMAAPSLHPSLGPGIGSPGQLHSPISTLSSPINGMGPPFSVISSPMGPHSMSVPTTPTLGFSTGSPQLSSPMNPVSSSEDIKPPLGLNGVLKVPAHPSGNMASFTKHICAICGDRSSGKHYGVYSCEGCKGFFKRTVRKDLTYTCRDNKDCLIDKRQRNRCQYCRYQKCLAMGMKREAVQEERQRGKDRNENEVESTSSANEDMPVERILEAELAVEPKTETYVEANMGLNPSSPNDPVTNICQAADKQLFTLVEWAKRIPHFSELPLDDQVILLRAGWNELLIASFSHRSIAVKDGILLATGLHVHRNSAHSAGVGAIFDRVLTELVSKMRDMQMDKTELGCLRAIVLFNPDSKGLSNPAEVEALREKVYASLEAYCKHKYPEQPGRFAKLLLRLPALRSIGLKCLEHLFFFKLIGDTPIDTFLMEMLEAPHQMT

c1cc(OCC2CO2)cc(OCC2CO2)c1 (stereo not given)
6.7%: max response [4]
active: Potency [1] 31.6 µM [inconclusive] | Potency [6] 25.1 µM
inactive: outcome [2] | Potency [3] | max response [5] 5.23% | Potency [7]

CSC(=O)c1c(C(F)F)nc(C(F)(F)F)c(C(=O)SC)c1CC(C)C
-14.1%: max response [4]
inactive: Potency [1] | Potency [8] | outcome [2] | Potency [3] | Potency [9] | outcome [10] | Potency [11] | max response [5] -15.4% | activation [6] -0.469% | activation [12] 1.06% | max response [13] 6.5% | Potency [7] | max response [14] -2.65% | max response [15] -16.9% | Potency [16]

CCC(C)n1c(=O)[nH]c(C)c(Br)c1=O (stereo not given)
-12.2%: max response [4]
inactive: Potency [1] | Potency [8] | Potency [3] | Potency [9] | outcome [10] | Potency [18] | Potency [11] | max response [5] 5.41% | activation [6] -1.24% | activation [19] 0.0195% | activation [12] 4.91% | max response [13] -0.488% | Potency [7] | max response [14] 4.81% | max response [15] -3.11% | Potency [16] | max response [20] -6.26%
0.805%: max response [17]

CNC(=O)Oc1cc(C)cc(C(C)C)c1
inactive: Potency [1] | Potency [8] | outcome [2] | Potency [3] | Potency [9] | outcome [10] | Potency [18] | Potency [11] | max response [5] -3.46% | activation [6] 6.05% | activation [12] 0.548% | max response [13] 4.47% | Potency [7] | max response [14] 3.5% | max response [15] -6.56% | Potency [16] | max response [20] -3.71%
-15.4%: max response [17]
-5.53%: max response [4]

CCOP(=S)(OCC)Oc1ccc(S(C)=O)cc1 (stereo not given)
-3.81%: max response [4]
inactive: Potency [1] | Potency [8] | Potency [3] | Potency [9] | outcome [10] | Potency [18] | max response [5] -34.4% | activation [12] 14.8% | max response [13] -1.54% | Potency [7] | max response [14] 6.57% | max response [15] -11.8% | max response [20] 7.38%
-0.202%: max response [17]

O=S(=O)(O)C(F)(F)C(F)(F)C(F)(F)C(F)(F)C(F)(F)C(F)(F)F
-12.5% and -11.4%: max response [17]
inactive: Potency [1] | outcome [2] | Potency [3] | Potency [9] | outcome [10] | Potency [18] | Potency [11] | max response [5] -0.502% | activation [6] -1.95% and 1.08% | activation [19] 0.018% and -0.659% | activation [12] 2.71% and 0.937% | max response [13] 12% and 14.9% | Potency [7] | max response [14] 4.85% and -13.8% | max response [15] -20.2% and -14.6% | max response [20] -2.73% and -3.57%
0.0729%: max response [4]

O=C=Nc1ccc(Cl)cc1
inactive: Potency [1] | Potency [8] | outcome [2] | Potency [3] | Potency [9] | outcome [10] | Potency [18] | Potency [11] | max response [5] -10.5% | activation [6] 3.11% | activation [19] -0.765% | activation [12] 2.71% | max response [13] -0.75% | max response [14] -2.93% | max response [15] -9.38% | max response [20] 8.51%
-14.4%: max response [17]
-4.38%: max response [4]

CN(C)P(=O)(N(C)C)N(C)C
-16.8%: max response [17]
inactive: Potency [1] | Potency [8] | outcome [2] | Potency [3] | Potency [9] | outcome [10] | Potency [18] | Potency [11] | max response [5] -0.0212% | activation [6] -2.55% | activation [12] 0.845% | max response [13] 0.0783% | Potency [7] | max response [14] -5.07% | max response [15] 0.472% | Potency [16] | max response [20] -0.946%
-10.5%: max response [4]

CCNc1nc(NCC)nc(SC)n1
-14%: max response [4]
inactive: Potency [1] | Potency [8] | Potency [3] | Potency [9] | outcome [10] | Potency [18] | Potency [11] | max response [5] -3.26% | activation [6] -3.86% | activation [19] 0.586% | max response [13] 0.186% | Potency [7] | max response [14] 8.18% | Potency [16] | max response [20] 1.83%
-4.09%: max response [17]

O=C(O)c1nc(Cl)ccc1Cl
15.6% and -18.9%: max response [17]
-5.13% and -14.7%: max response [4]
inactive: Potency [1] | Potency [8] | Potency [18] | Potency [11] | max response [5] -18.6% and -6.7% | activation [6] 3.37% | activation [12] 0.739% and -2.14% | max response [13] -1.62% and -4.61% | Potency [7] | max response [14] -0.246% and 14% | Potency [16] | max response [20] 3.48% and 10.3%

Cc1cc(C)nc(NC(=O)NS(=O)(=O)c2ccccc2C(=O)OC2COC2)n1
-3.21%: max response [17]
inactive: Potency [1] | outcome [2] | Potency [3] | Potency [9] | outcome [10] | Potency [18] | Potency [11] | activation [6] 1.69% | activation [19] 1.32% | activation [12] -0.244% | max response [13] -2.96% | Potency [7] | max response [14] 18% | max response [15] 8.1% | max response [20] -3.04%

CCCN(CCC)c1c([N+](=O)[O-])cc(C(F)(F)F)c(N)c1[N+](=O)[O-]
inactive: outcome [2]
active: Potency [1] 31.6 µM [inhibitor]
